Growth inhibition data for 10 compounds are collected here from PubChem BioAssay (NCI).

A short description of assay [1]: NCI Yeast Anticancer Drug Screen. Data for the rad50 strain (AID 155).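 Further: 0% = growth of vehicle-only cultures of the same strain.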 Particulars: S. cerevisiae rad50 strain growth inhibition, hits give high values. In short, it runs like this:
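Growth of the mutant yeast was measured after compound exposure and referenced to vehicle-treated cultures.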

Assay [2] can be described thus: NCI Yeast Anticancer Drug Screen. Data for the mec2-1 strain (AID 157). Conditions: S. cerevisiae mec2-1 strain, hits give high values. In outline: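 Using mec2-1 yeast: add compound, measure growth, express inhibition versus vehicle-treated cultures.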
The nature of assay [3]: NCI Yeast Anticancer Drug Screen. Data for the sgs1 mgt1 strain (AID 161).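 Further: 0% = growth of cultures given vehicle only.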 Particulars: S. cerevisiae sgs1 mgt1 strain, hits give high values. In outline: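 Growth of a repair-deficient yeast mutant was monitored after compound treatment and expressed as inhibition relative to vehicle-treated cultures.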
Assay [4] in a line: NCI Yeast Anticancer Drug Screen. Data for the cln2 rad14 strain (AID 165).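 Further: 0% = growth equal to vehicle treated cultures.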 Particulars: S. cerevisiae cln2 rad14 strain, hits give high values. In outline:
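Yeast strain cln2 rad14, bearing defects in cell cycle control and DNA repair, serves as the test system; values reflect growth inhibition compared with vehicle.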

Assay [5] can be described thus: NCI Yeast Anticancer Drug Screen. Data for the bub3 strain (AID 167). Conditions: S. cerevisiae bub3 mutant strain, hits give high values. In short, it runs like this: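 Whole-cell yeast assay. The mutant strain was incubated with compounds, and growth inhibition was determined by comparison with vehicle-treated cells.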
A short description of assay [6]: NCI Yeast Anticancer Drug Screen. Data for the mlh1 rad18 strain (AID 175). Particulars: S. cerevisiae mlh1 rad18 strain growth inhibition, hits give high values. In short, it runs like this: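 Steps: expose repair-defective yeast to compound; measure growth; express inhibition against vehicle-treated controls.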
[7] abbreviates: at 5.0 µM (retest, dose inferred, filed as 0.5).
Where [8] appears, read: at 50.0 µM (retest, dose inferred, filed as 5.0).

About 79,000 compounds went through this panel and 15% of them were active in at least one assay; those are over-represented in the sample as a whole. A number with no mark means an inactive call. Active and inactive are the calls of the source. No stated cut-off is given here; in the data, active means growth inhibition above about 70%; inactive means the rest.

In the case of `CCCCc1c2c(nc3c1CC/C(=C\c1ccccc1)C3=O)CCCC2`, the growth inhibition in assay [1] (setting [7]) was -23%; in assay [1] (setting [8]) it was 97% (active); in assay [1] (at 50.0 µM), 65.8%; in assay [2] (setting [7]), -7%; in assay [2] (setting [8]), 98% (active); in assay [2] (at 50.0 µM), 48.5%. The growth inhibition in assay [3] (setting [7]) is -11%; in assay [3] (setting [8]), 97% (active); in assay [3] (at 50.0 µM) it was 69.6%; in assay [4] (setting [7]), -1%; in assay [4] (setting [8]), 97% (active); in assay [4] (at 50.0 µM), 38%. Moreover, the growth inhibition in assay [5] (setting [7]) is -1%; in assay [5] (setting [8]), 98% (active); in assay [5] (at 50.0 µM), 54%; in assay [6] (setting [7]), -19%; in assay [6] (setting [8]), 97% (active); in assay [6] (at 50.0 µM) it was 49.7%.

`CCCC12C=C(OC)C(=O)C=C1OC(c1ccc3c(c1)OCO3)C2C` (stereo not given): the growth inhibition in assay [1] (setting [7]) is 0%; in assay [1] (setting [8]), 55%; in assay [1] (at 50.0 µM), 43.9%; in assay [2] (setting [7]), -2%; in assay [2] (setting [8]), 81% (active); in assay [2] (at 50.0 µM), 70.8% (active). The growth inhibition was 0% in assay [3] (setting [7]); 86% (active) in assay [3] (setting [8]); 80.8% (active) in assay [3] (at 50.0 µM); -6% in assay [4] (setting [7]); 53% in assay [4] (setting [8]); 64.8% in assay [4] (at 50.0 µM). For the same compound, the growth inhibition in assay [5] (setting [7]) is 19%; in assay [5] (setting [8]) it was 89% (active); in assay [5] (at 50.0 µM), 79.3% (active); in assay [6] (setting [7]) it was -4%; in assay [6] (setting [8]), 70% (active); in assay [6] (at 50.0 µM), 55.1%.

For `[Cl][Ge]([c]1ccccc1)[c]1ccccc1.[Cl][Ge]([c]1ccccc1)[c]1ccccc1`, the growth inhibition in assay [1] (setting [7]) was 22%; in assay [1] (setting [8]), 73% (active); in assay [1] (at 50.0 µM) it was 33.4%; in assay [2] (setting [7]), 19%; in assay [2] (setting [8]) it was 79% (active); in assay [2] (at 50.0 µM) it was 41.5%. Also, the growth inhibition is 23% in assay [3] (setting [7]); 80% (active) in assay [3] (setting [8]); 55.1% in assay [3] (at 50.0 µM); 4% in assay [4] (setting [7]); 70% (active) in assay [4] (setting [8]); -4.65% in assay [4] (at 50.0 µM). Further, the growth inhibition was 16% in assay [5] (setting [7]); 80% (active) in assay [5] (setting [8]); 34.5% in assay [5] (at 50.0 µM); 12% in assay [6] (setting [7]); 78% (active) in assay [6] (setting [8]); 76.3% (active) in assay [6] (at 50.0 µM).

For the compound `CN(/N=C/c1ccc(C(=O)O)cc1)C1=NCCCCN1`, the growth inhibition in assay [1] (setting [7]) is -2%; in assay [1] (setting [8]), 29%; in assay [1] (at 50.0 µM) it was 5.85%; in assay [2] (setting [7]), -4%; in assay [2] (setting [8]), 25%; in assay [2] (at 50.0 µM), 3.4%. The growth inhibition in assay [3] (setting [7]) was -2%; in assay [3] (setting [8]), 45%; in assay [3] (at 50.0 µM) it was -7.95%; in assay [4] (setting [7]), 3%; in assay [4] (setting [8]) it was 12%; in assay [4] (at 50.0 µM) it was 40.5%. In addition, the growth inhibition is 2% in assay [5] (setting [7]); 28% in assay [5] (setting [8]); 3.2% in assay [5] (at 50.0 µM); 1% in assay [6] (setting [7]); 33% in assay [6] (setting [8]); -11.1% in assay [6] (at 50.0 µM).

For the compound `COc1cccc2c1N[S@](=O)S2`, the growth inhibition in assay [1] (setting [7]) is -12%; in assay [1] (setting [8]), 95% (active); in assay [1] (at 50.0 µM), 86.9% (active); in assay [2] (setting [7]), -12%; in assay [2] (setting [8]), 94% (active); in assay [2] (at 50.0 µM), 90.2% (active). For the same compound, the growth inhibition is 1% in assay [3] (setting [7]); 68% in assay [3] (setting [8]); 77.9% (active) in assay [3] (at 50.0 µM); -2% in assay [4] (setting [7]); 33% in assay [4] (setting [8]); 30% in assay [4] (at 50.0 µM). Moreover, the growth inhibition in assay [5] (setting [7]) was 1%; in assay [5] (setting [8]), 95% (active); in assay [5] (at 50.0 µM) it was 95.5% (active); in assay [6] (setting [7]), -11%; in assay [6] (setting [8]), 77% (active); in assay [6] (at 50.0 µM), 69.9%.

With `C=CCN1CCC(OC(=O)C(O)(C#CC)C2CCCC2)CC1` (stereo not given), the growth inhibition in assay [1] (setting [7]) was 40%; in assay [1] (setting [8]), 72% (active); in assay [1] (at 50.0 µM), 68.9%; in assay [2] (setting [7]) it was 31%; in assay [2] (setting [8]) it was 62%; in assay [2] (at 50.0 µM), 50.9%. Moreover, the growth inhibition in assay [3] (setting [7]) was 40%; in assay [3] (setting [8]), 71% (active); in assay [3] (at 50.0 µM), 71.9% (active); in assay [4] (setting [7]) it was 35%; in assay [4] (setting [8]), 76% (active); in assay [4] (at 50.0 µM) it was 58.6%. Further, the growth inhibition in assay [5] (setting [7]) was 21%; in assay [5] (setting [8]), 78% (active); in assay [5] (at 50.0 µM), 61.8%; in assay [6] (setting [7]) it was 17%; in assay [6] (setting [8]) it was 66%; in assay [6] (at 50.0 µM) it was 64%.

On to `Cn1cnc([N+](=O)[O-])c1S`, for which the growth inhibition in assay [1] (setting [7]) is 2%; in assay [1] (setting [8]), 1%; in assay [1] (at 50.0 µM) it was -4.8%; in assay [2] (setting [7]) it was -2%; in assay [2] (setting [8]) it was 9%; in assay [2] (at 50.0 µM) it was 16.2%. Further, the growth inhibition in assay [3] (setting [7]) is 0%; in assay [3] (setting [8]), -2%; in assay [3] (at 50.0 µM), 8.45%; in assay [4] (setting [7]), -5%; in assay [4] (setting [8]), 13%; in assay [4] (at 50.0 µM) it was 44%. Further, the growth inhibition is 0% in assay [5] (setting [7]); 3% in assay [5] (setting [8]); -0.8% in assay [5] (at 50.0 µM); 1% in assay [6] (setting [7]); 9% in assay [6] (setting [8]); 21.6% in assay [6] (at 50.0 µM).

Turning to `COc1cc2c(c(C)c1O)[C@H]1COc3ccccc3[C@H]1O2`, the growth inhibition is -24% in assay [1] (setting [7]); -9% in assay [1] (setting [8]); 75.2% (active) in assay [1] (at 50.0 µM); -38% in assay [2] (setting [7]); -9% in assay [2] (setting [8]); 77.8% (active) in assay [2] (at 50.0 µM). The growth inhibition in assay [3] (setting [7]) is 17%; in assay [3] (setting [8]), 13%; in assay [3] (at 50.0 µM) it was 89.9% (active); in assay [4] (setting [7]), 10%; in assay [4] (setting [8]) it was 11%; in assay [4] (at 50.0 µM) it was 57%. The growth inhibition in assay [5] (setting [7]) is 10%; in assay [5] (setting [8]), 61%; in assay [5] (at 50.0 µM), 83.9% (active); in assay [6] (setting [7]), -22%; in assay [6] (setting [8]), 10%; in assay [6] (at 50.0 µM), 65.5%.

For `CCOC(=O)/C=C1/C(=O)OC2C1OC1OC(C)(C)OC12` (stereo not given), the growth inhibition in assay [1] (setting [7]) was 9%; in assay [1] (setting [8]) it was 99% (active); in assay [1] (at 50.0 µM), 6.3%; in assay [2] (setting [7]) it was 16%; in assay [2] (setting [8]) it was 100% (active); in assay [2] (at 50.0 µM), 34.8%. For the same compound, the growth inhibition was -5% in assay [3] (setting [7]); 100% (active) in assay [3] (setting [8]); 57% in assay [3] (at 50.0 µM); 37% in assay [4] (setting [7]); 100% (active) in assay [4] (setting [8]); -15.1% in assay [4] (at 50.0 µM). Also, the growth inhibition in assay [5] (setting [7]) is 33%; in assay [5] (setting [8]) it was 100% (active); in assay [5] (at 50.0 µM), 26.1%; in assay [6] (setting [7]), 7%; in assay [6] (setting [8]) it was 99% (active); in assay [6] (at 50.0 µM), 54.8%.

Take `O=C(Nc1ccc(Cl)cc1)OCCOCCOC(=O)Nc1ccc(Cl)cc1`: the growth inhibition in assay [1] (setting [7]) was 9%; in assay [1] (setting [8]), 97% (active); in assay [1] (at 50.0 µM), 95.8% (active); in assay [2] (setting [7]), 0%; in assay [2] (setting [8]) it was 97% (active); in assay [2] (at 50.0 µM) it was 97% (active). For the same compound, the growth inhibition in assay [3] (setting [7]) was 25%; in assay [3] (setting [8]), 93% (active); in assay [3] (at 50.0 µM), 97.9% (active); in assay [4] (setting [7]) it was 6%; in assay [4] (setting [8]), 97% (active); in assay [4] (at 50.0 µM), 98.2% (active). In addition, the growth inhibition in assay [5] (setting [7]) is -7%; in assay [5] (setting [8]), 97% (active); in assay [5] (at 50.0 µM), 98.7% (active); in assay [6] (setting [7]) it was 4%; in assay [6] (setting [8]), 96% (active); in assay [6] (at 50.0 µM), 98% (active).
